Assay [1] can be described thus: Quantitative High-Throughput drug screen in 47 multiple myeloma cell lines against the NCATS MIPE library collection: Karpas25_ECACC cell viability assay (AID 1918968; also: nearly all actives have a fitted effect of over 35% in size; also: potency is read from the fitted curve at half-maximal effect). The method in brief: (§1)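 We plated 500 myeloma cells per well, pinned in MIPE 4.0 compounds, and incubated for 48 hours at 37C. ATP was then quantified with CellTiter-Glo, with DMSO and media-only wells defining 100% and 0%.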

The nature of assay [2]: Quantitative High-Throughput drug screen in 47 multiple myeloma cell lines against the NCATS MIPE library collection: KMS12BM_JCRB cell viability assay (AID 1918971). Also: potency is read from the fitted curve at half-maximal effect; nearly all actives have a fitted effect of over 35% in size. In a few lines:
(§2)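 Relative luminescence from CellTiter-Glo served as the viability signal, referenced to DMSO-treated (100%) and cell-free medium (0%) controls. Treatment lasted 48 hours at 37C with 500 cells per well.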

Assay [3] can be described thus: Quantitative High-Throughput drug screen in 47 multiple myeloma cell lines against the NCATS MIPE library collection: KMS26_JCRB cell viability assay (AID 1918975). Also: nearly all actives have a fitted effect of over 45% in size. Also: potency is read from the fitted curve at half-maximal effect. In a few lines: as §2
Assay [4] can be described thus: Quantitative High-Throughput drug screen in 47 multiple myeloma cell lines against the NCATS MIPE library collection: MMM1_PLB cell viability assay (AID 1918976). Also: nearly all actives have a fitted effect of over 35% in size. Also: potency is read from the fitted curve at half-maximal effect. In a few lines: (§3)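 Viability after 48 h drug exposure was measured as ATP-dependent luminescence. Cells, 500 per well, sat at 37 °C under 5% CO2; DMSO wells set 100%, media-only wells 0%.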
Assay [5] is described as follows: Quantitative High-Throughput drug screen in 47 multiple myeloma cell lines against the NCATS MIPE library collection: NCIH929_DSMZ cell viability assay (AID 1918978). Also: nearly all actives have a fitted effect of over 35% in size. Also: potency is read from the fitted curve at half-maximal effect. In a few lines: as §3
A short description of assay [6]: Quantitative High-Throughput drug screen in 47 multiple myeloma cell lines against the NCATS MIPE library collection: KMS12PE_JCRB cell viability assay (AID 1918972). Also: nearly all actives have a fitted effect of over 30% in size. Also: potency is read from the fitted curve at half-maximal effect. The method in brief:
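qHTS of the MIPE 4.0 collection: 500 myeloma cells/well, 48 h drug exposure at 37C in 5% CO2, then CellTiter-Glo for 5 min at room temperature before luminescence reading.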

The nature of assay [7]: Quantitative High-Throughput drug screen in 47 multiple myeloma cell lines against the NCATS MIPE library collection: KMS21BM_JCRB cell viability assay (AID 1918974). Also: potency is read from the fitted curve at half-maximal effect. The note with it: ATP luminescence, 48 h; viability: at 45.8 µM (top of the series). The method in brief: as §1
Assay [8] is described as follows: Quantitative High-Throughput drug screen in 47 multiple myeloma cell lines against the NCATS MIPE library collection: MOLP8_DSMZ cell viability assay (AID 1918977). Also: nearly all actives have a fitted effect of over 45% in size. Also: potency is read from the fitted curve at half-maximal effect. In a few lines: as §3
A short description of assay [9]: Quantitative High-Throughput drug screen in 47 multiple myeloma cell lines against the NCATS MIPE library collection: KMS20_JCRB cell viability assay (AID 1918973). Also: nearly all actives have a fitted effect of over 45% in size. Also: potency is read from the fitted curve at half-maximal effect. The method in brief:
as §1

Assay [10] in a line: Quantitative High-Throughput drug screen in 47 multiple myeloma cell lines against the NCATS MIPE library collection: KMS27_JCRB cell viability assay (AID 1918970). Also: nearly all actives have a fitted effect of over 30% in size. The note with it: KMS27 myeloma cells, CellTiter-Glo ATP viability, 48 h; viability (% of DMSO): at 45.8 µM (top of the series). The method in brief:
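Viability inhibition screen, 48 h compound exposure, luminescent ATP read-out.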
(ATP-based viability assays read luminescence as a measure of living cells.)

These results are taken from PubChem BioAssay (NCATS).

Inconclusive results are not listed. Active and inactive are the calls of the source. Calls follow the shape of the dose curve; as a rule, active = well fitted curve in the direction sought with a large enough effect; inconclusive = small, poorly fitted or top-dose-only effect, or another doubt; inactive = no such curve, though single readings can be large; an effect the other way counts as inactive or inconclusive.

On to `CN(C)c1ccc(-c2nc3ncc(Cl)c(N4CCN(CC(=O)Nc5nccs5)CC4)c3[nH]2)cc1`, for which the Potency in assay [1] was 2.64 µM (active); in [2], 4.18 µM (active); in assay [3] it was 5.9 µM (active); in [4] it was 9.35 µM (active). Besides, the Potency entry in [5] was “inactive”.

Regarding `Cc1ccccc1C(C(=O)NC1CCCCC1)N(C(=O)CNc1ccc(C#N)cc1)c1cccc(F)c1` (configuration not stated), the Potency result in assay [1] and in [5] was “inactive” throughout. For the same compound, the Potency in assay [2] is 2.96 µM (active).

On to `Cc1ccc(C2=Nc3ccc(Cl)cc3OC2)cc1`, for which the Potency in assay [1] is 3.72 µM (active); in assay [6] it was 4.18 µM (active); in assay [4], 18.7 µM (active). The Potency entry in assay [3] and in [5] was “inactive” each time.

For the compound `COc1ccc(Cn2ccc3ccc(C(=O)NO)cc32)cc1`, the Potency was 16.6 µM (active) in [1], 16.6 µM (active) in [6], 5.9 µM (active) in assay [7] and 18.7 µM (active) in assay [5].

`CC[C@@H]([C@H](C)O)n1ncn(-c2ccc(N3CCN(c4ccc(OCC5CO[C@@](Cn6cncn6)(c6ccc(F)cc6F)C5)cc4)CC3)cc2)c1=O` (some centres not stated): the Potency in assay [1] was 6.62 µM (active); in [2] it was 16.6 µM (active); in assay [4], 16.6 µM (active).

With `CCC[C@H](N[C@@H](C)C(=O)N1[C@@H]2CCCC[C@H]2C[C@H]1C(=O)O)C(=O)OCC`, the Potency result in [1], in assay [7], in assay [8] and in assay [5] was “inactive” each time. Moreover, the Potency in assay [6] was 6.62 µM (active).

For the compound `O=C(c1ccc(C=Cc2n[nH]c3ccccc23)cc1)N1CCNCC1`, the Potency in assay [1] was 3.72 µM (active); in [6] it was 2.35 µM (active); in assay [9], 1.87 µM (active); in assay [7], 0.59 µM (active); in assay [3], 16.6 µM (active); in assay [8], 16.6 µM (active). Further, the Potency in assay [5] is 2.35 µM (active).

Consider `CO[C@H]1O[C@@H]2O[C@@]3(C)CC[C@@H]4[C@@H](C)CC[C@@H]([C@H]1C)[C@@]24OO3`, for which the Potency in assay [1] is 1.18 µM (active); in [2], 3.32 µM (active); in assay [4], 3.72 µM (active); in assay [5], 0.833 µM (active). Moreover, in assay [3], the Potency result is “inactive”.

In the case of `NC(=O)c1ccc(N(C(N)=O)c2c(F)cccc2F)nc1-c1ccc(F)cc1F`, the Potency in assay [1] is 7.43 µM (active). Moreover, the Potency result in assay [6] and in assay [4] was “inactive” each time.

For the compound `CN(C)c1ccccc1CN1CCCN(Cc2ccccc2N(C)C)C1c1ccncc1`, the Potency in [1] is 16.6 µM (active); in assay [2], 16.6 µM (active); in assay [4], 16.6 µM (active); in assay [8], 18.7 µM (active); in assay [5], 14.8 µM (active).

As for `Nc1ncnc2c1ncn2[C@@H]1O[C@H](CO)[C@@H](O)[C@@H]1O`, the Potency is 5.26 µM (active) in assay [1]; 1.66 µM (active) in assay [6]; 0.209 µM (active) in assay [7]; 16.6 µM (active) in assay [3]; 8.33 µM (active) in assay [5].

As for `COc1cccc(OC)c1-c1cc(C(=O)NC2(C(=O)O)C3CC4CC(C3)CC2C4)nn1-c1ccnc2cc(Cl)ccc12` (configuration not stated), the Potency result in assay [1], in assay [6], in assay [9], in [3], in assay [8] and in assay [5] was “inactive” each time. The Potency in assay [4] was 14.8 µM (active).

`C=CCc1cccc(C=NNC(=O)CN2CCN(Cc3ccccc3)CC2)c1O`: the Potency in [1] is 18.7 µM (active); in assay [6] it was 4.18 µM (active); in assay [4], 16.6 µM (active); in [8], 6.62 µM (active); in assay [5] it was 26.4 µM (active).

For the compound `Cc1c(C(=O)Nc2ccc(N3C[C@@H](C)O[C@@H](C)C3)nc2)cccc1-c1ccc(OC(F)(F)F)cc1`, the Potency is 4.18 µM (active) in assay [1], 18.7 µM (active) in assay [2], 11.8 µM (active) in [4] and 13.2 µM (active) in [8].

As for `O=C(Nc1cccc(C(F)(F)F)c1)Nc1cc(S(=O)(=O)NC2CC2)ccc1-c1ccsc1`, the Potency in assay [1] was 26.4 µM (active); in assay [3] it was 16.6 µM (active); in assay [4] it was 18.7 µM (active); in assay [8], 4.18 µM (active); in [5], 23.5 µM (active). For the same compound, the Potency entry in assay [6] is “inactive”.

`Cn1c(=O)c(Oc2ccc(F)cc2F)cc2cnc(NC3CCOCC3)nc21`: the Potency entry in assay [10], in [9], in assay [3] and in assay [5] was “inactive” throughout. The Potency in assay [2] is 16.6 µM (active); in assay [4] it was 1.87 µM (active).

With `O=C(NCCCCN1CCOCC1)c1cc2ccccc2o1`, the Potency result in assay [10], in assay [6], in assay [3] and in assay [5] was “inactive” each time. In addition, the Potency in assay [2] is 0.0743 µM (active).

For the compound `COc1ccc(CCN(C)CCCOc2ccc(S(=O)(=O)c3[nH]c4ccccc4c3C(C)C)cc2)cc1OC`, the Potency entry in assay [10] and in [6] was “inactive” throughout. Further, the Potency is 23.5 µM (active) in assay [2] and 9.35 µM (active) in [4].
